# Assay results from publication PMC5540273 (PLoS ONE, 2017).
# Read-outs that look alike come from different tables or passages of the source.
# Key:
# LCK = conditions: concentration: 1 μM, replicates: in singlicate; n = 1
# LIMK1 = conditions: concentration: 1 μM, replicates: in singlicate; n = 1
# LIMK2 = conditions: concentration: 1 μM, replicates: in singlicate; n = 1
# LKB1 = system: T1, LKB1; conditions: concentration: 1 μM, replicates: in singlicate; n = 1
# T1 construct: gene STK11
# LOK = system: T2, LOK; conditions: concentration: 1 μM, replicates: in singlicate; n = 1
# T2 construct: gene STK10
# LRRK2 = conditions: concentration: 1 μM, replicates: in singlicate; n = 1
# LTK = conditions: n = 1
# LYN = conditions: concentration: 1 μM, replicates: in singlicate; n = 1
# LZK = system: T3, LZK; conditions: concentration: 1 μM, replicates: in singlicate; n = 1
# T3 construct: gene MAP3K13
# MAK = conditions: concentration: 1 μM, replicates: in singlicate; n = 1
# [1] = concentration: 1 μM, replicates: in singlicate
# 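Further: KINOMEscan kinase panel screen.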
Compound,%Inh (LCK),%Inh (LIMK1),%Inh (LIMK2),%Inh (LKB1),%Inh (LOK),%Inh (LRRK2),%Inh (LTK; [1]),%Inh (LYN),%Inh (LZK),%Inh (MAK),%Inh (LTK; 1 µM)
COc1cccc2c(-c3ccncc3)c(-c3ccc(F)cc3)nn12 [GW468513],23%,0%,0%,0%,0%,48%,28%,0%,0%,27%,
COc1ccc(C2=C(Nc3cccc(O)c3)C(=O)NC2=O)cc1 [SB-390766],0%,0%,10%,0%,0%,5%,30%,52%,6%,0%,
Fc1cc(Cl)ccc1Nc1ccnc2cc(-c3ccc(CN4CCOCC4)o3)ccc12 [GW560109],97%,0%,0%,0%,62%,70%,57%,76%,0%,7%,
Cc1cccc(Nc2nc(N[C@H]3CCCC[C@H]3N)ncc2C(N)=O)c1.Cl [GSK986310],47%,15%,18%,0%,0%,21%,52%,34%,0%,27%,
CN(c1ccc(NC(=O)N2CCN(CCCN3CCOCC3)CC2)cc1)c1ccnc(Nc2ccc(CS(C)(=O)=O)cc2)n1.Cl [GW830899],16%,2%,6%,0%,72%,0%,0%,0%,0%,0%,
N#CC1(c2cccc(C(=O)Nc3cccc(Oc4ccc5nc(NC(=O)C6CC6)sc5n4)c3)c2)CC1,99.3%,6%,0%,0%,95.9%,0%,0%,91.4%,0%,3%,
CN1CCN(Cc2ccc(NC(=O)Nc3ccc(N(C)c4ccnc(Nc5ccc(CS(C)(=O)=O)cc5)n4)cc3)cc2)CC1.Cl [GW827654],82%,27%,31%,17%,99.9%,0%,46%,70%,42%,34%,
O=C(O)C(F)(F)F.O=c1[nH]ccc2nc(N[C@@H]3CCNC3)nc(Nc3cc(Cl)cc(Cl)c3)c12 [GSK2188764],0%,19%,13%,43%,70%,97.3%,31%,21%,7%,16%,
COc1cccc(-c2nc(-c3ccccc3)[nH]c2-c2ccncc2)c1 [SB-610250],16%,20%,0%,4%,0%,14%,0%,0%,0%,47%,
COc1cc(Nc2nccc(N3CCC(NC(=O)Nc4ccc5c(c4)OCO5)C3)n2)cc(OC)c1OC (stereo not drawn) [GSK1379766],32%,40%,13%,0%,0%,0%,74%,3%,24%,3%,
O=C(Nc1n[nH]c2nc(-c3ccccc3)ccc12)C1CC1 [SB-708999],9%,0%,31%,0%,30%,0%,0%,21%,2%,38%,
CN(C)CCOc1ccc(-c2cc(-c3ccc(Cl)c(O)c3)c(-c3ccncc3)[nH]2)cc1.Cl.Cl [SB-684387],86%,13%,11%,20%,84%,17%,0%,28%,41%,41%,
CNc1nccc(-c2ccc3c(N)n[nH]c3c2)n1 [GSK2206003],19%,0%,0%,5%,23%,1%,27%,0%,0%,29%,
CCOc1nccc(-c2c(-c3ccc(F)cc3)ncn2C2CCNCC2)n1 [SB-249175],82%,3%,11%,30%,0%,0%,4%,12%,3%,1%,
CCn1c(-c2nonc2N)nc2c(-c3ccccc3)ncc(OCCCN)c21.O=C(O)C(F)(F)F.O=C(O)C(F)(F)F [GSK260205],29%,1%,0%,0%,98.7%,28%,0%,0%,0%,0%,
COc1cccc(CC(=O)N2CCc3cc(-c4cn(C)c5ncnc(N)c45)ccc32)c1 [GSK2608899],34%,0%,35%,4%,98.5%,0%,36%,22%,0%,2%,
O=C(Nc1n[nH]c2cc(-c3cccs3)ccc12)C1CC1 [SB-731284],0%,6%,0%,10%,17%,0%,0%,0%,0%,0%,
Cc1ccc(NC(=O)c2ccnc(N3CCCCC3)c2)cc1-c1ccc(C(=O)NCC2CC2)cc1 [GW775610],29%,0%,0%,34%,79%,0%,15%,0%,0%,13%,
Nc1cccc(-c2ccc3c(N)n[nH]c3c2)c1 [GSK2193613],9%,0%,12%,12%,0%,0%,0%,0%,0%,18%,
N#Cc1cnc2cc(-c3cnc(CNCCN4CCOCC4)s3)ccc2c1Nc1ccc(Oc2ccccc2)cc1 [GW664114],99.7%,6%,0%,0%,88%,0%,0%,90%,76%,28%,
CCNc1nccc(-c2c(-c3ccc(F)cc3)ncn2C2CCN(C)CC2)n1,11%,0%,7%,0%,0%,0%,0%,0%,0%,0%,
Cn1cc(-c2ccc3c(c2)CCN3C(=O)Cc2cc(F)cc(F)c2F)c2c(N)ncnc21 [GSK2634140],58%,0%,0%,0%,91.8%,0%,24%,0%,0%,23%,
COc1ccc(NC(=O)c2ccoc2)cc1-c1ccc(C(=O)NCC2CC2)cc1 [GW810437],0%,2%,0%,52%,28%,20%,16%,0%,19%,13%,

Compound,%Inh (LCK),%Inh (LIMK1),%Inh (LIMK2),%Inh (LKB1),%Inh (LOK),%Inh (LRRK2),%Inh (LTK; [1]),%Inh (LYN),%Inh (LZK),%Inh (MAK),%Inh (LTK; 1 µM)
Cc1ccc(Nc2ccnc(Nc3ccc(C)c(F)c3)n2)cc1O.Cl [GW582868],59%,0%,0%,0%,5%,57%,0%,22%,24%,17%,
CC(=O)Nc1cn2nc(Oc3cccc(NC(=O)c4cccc(C(F)(F)F)c4)c3)ccc2n1,99.5%,0%,14%,0%,90.1%,8%,0%,97.9%,0%,0%,
O=C(Nc1c(F)cccc1F)c1cc(C(=O)c2ccccc2F)c[nH]1 [GSK1326180],8%,3%,0%,0%,28%,6%,0%,0%,0%,0%,
Cc1ccc(NC(=O)c2cccc(N3CCCCC3)c2)cc1-c1ccc(C(=O)NCC2CC2)cc1 [GSK1917008],38%,8%,100%,0%,32%,22%,7%,0%,0%,24%,
Nc1ncnc2scc(-c3ccc(NC(=O)Cc4cc(F)ccc4F)cc3)c12.O=C(O)C(F)(F)F [SB-731254-M],54%,55%,96%,29%,81%,0%,71%,16%,0%,20%,
Cc1nn2c(=O)cc(N3CCO[C@H](C)C3)nc2n1Cc1cccc(Cl)c1Cl [GSK2373693],13%,0%,0%,0%,0%,18%,27%,0%,0%,15%,
O=C1NC(=O)C(c2ccccc2Cl)=C1Nc1cccc(Cl)c1 [SB-342409],1%,20%,89%,0%,5%,2%,0%,0%,0%,12%,
COc1cc(Nc2ccnc3cc(-c4ccncc4)ccc23)cc(OC)c1OC.Cl [GW494610],98.6%,0%,0%,0%,96.9%,27%,24%,67%,31%,20%,
Cl.N#CCc1ccc(Nc2nccc(Nc3ccc(Oc4ccccc4)cc3)n2)cc1 [GW639905],90.6%,25%,11%,0%,0%,58%,42%,62%,0%,20%,
Cc1cc(-c2c(-c3ccc(F)cc3)ncn2CCCN2CCOCC2)nc(N)n1 [SB-222517],12%,0%,0%,45%,18%,0%,4%,17%,0%,35%,
Nc1ncc(-c2cn[nH]c2)c2scc(-c3ccc4c(c3)CCN4C(=O)Cc3ccccc3)c12 [GSK2593067],96.5%,17%,49%,2%,98.6%,52%,67%,80%,0%,10%,
O=C(Nc1n[nH]c2nc(-c3cccc(O)c3)ccc12)C1CC1 [SB-711805],25%,0%,0%,14%,15%,0%,12%,5%,0%,0%,
COc1cccc(C2=C(Nc3cccc(O)c3)C(=O)NC2=O)c1 [SB-390771],11%,9%,18%,0%,0%,0%,6%,24%,0%,25%,
Nc1ncc(-c2ccc3nccc(-c4ccncc4)c3c2)cc1S(=O)(=O)N1CCCCC1 [GSK1693850],24%,0%,22%,0%,7%,0%,6%,16%,0%,16%,
COC(=O)Nc1nc2ccc(Oc3ccc(NC(=O)Nc4cc(C(F)(F)F)ccc4F)cc3)cc2[nH]1.Cl [GW654607],99.3%,37%,16%,0%,99.1%,28%,63%,86%,0%,85%,
CCn1cnc2c(NCc3ccccc3)ncnc21 [SKF-96418],0%,0%,0%,25%,5%,0%,0%,0%,34%,0%,
Cl.Cl.NCC(NC(=O)c1cc(-c2cccnc2)c(-c2ccnc3[nH]ccc23)s1)c1ccccc1 (stereo not drawn) [GSK1323434],33%,0%,0%,22%,0%,0%,0%,0%,77%,21%,
Cn1cc(-c2cnc(N)c3c(-c4ccc5c(c4)CCN5C(=O)Cc4ccccc4)csc23)cn1 [GSK2593074],93.8%,49%,55%,0%,98.9%,3%,,65%,0%,0%,0%
CN(C)CCNS(=O)(=O)c1ccc(-c2ccnc3[nH]ccc23)cc1 [GSK977620],23%,0%,0%,0%,0%,47%,4%,0%,0%,84%,
COc1ccc(C)c(Nc2ccnc(Nc3ccc(-c4cnc[nH]4)cc3)n2)c1.Cl [GW784041],75%,31%,16%,0%,57%,0%,42%,30%,0%,0%,
CN(c1ccc(F)c(NC(=O)c2cccc(OC(C)(C)C#N)c2Cl)c1)c1ccc2nc(NC(=O)C3CC3)sc2n1,97.9%,0%,0%,11%,95.4%,9%,0%,93.1%,46%,0%,
Cc1ccc(O)cc1Nc1ccnc2ccc(C(C)(C)C)cc12 [GW856805],98.6%,0%,0%,33%,16%,67%,11%,69%,0%,23%,
